Data from ChEMBL document CHEMBL5724796, “Tm Shift (DSF) assay results for EUbOPEN Chemogenomics Library” (2024).

Tests used:
Conditions in all cases: Compound concentration 20.0 uM
[1] = target: Tyrosine-protein kinase ABL1 (Homo sapiens) (UniProt P00519)
[2] = target: Bromodomain-containing protein 4 (Homo sapiens) (UniProt O60885)
[3] = target: Cyclin-dependent kinase 2 (Homo sapiens) (UniProt P24941)
[4] = target: Casein kinase I isoform delta (Homo sapiens) (UniProt P48730)
[5] = target: Glycogen synthase kinase-3 beta (Homo sapiens) (UniProt P49841)
Sequence of Glycogen synthase kinase-3 beta (Homo sapiens) (P49841 whole entry, looked up): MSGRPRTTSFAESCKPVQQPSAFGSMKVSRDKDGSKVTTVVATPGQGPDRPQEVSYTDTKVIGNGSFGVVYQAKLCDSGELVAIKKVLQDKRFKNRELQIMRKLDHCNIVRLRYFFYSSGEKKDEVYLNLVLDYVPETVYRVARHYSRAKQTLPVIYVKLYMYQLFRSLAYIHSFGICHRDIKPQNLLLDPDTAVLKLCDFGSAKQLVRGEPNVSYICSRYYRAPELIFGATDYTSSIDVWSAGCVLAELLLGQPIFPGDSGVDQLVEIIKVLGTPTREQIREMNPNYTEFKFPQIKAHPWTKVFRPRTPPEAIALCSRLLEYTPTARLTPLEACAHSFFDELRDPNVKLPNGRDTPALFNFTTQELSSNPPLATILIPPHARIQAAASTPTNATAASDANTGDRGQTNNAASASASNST

[6] = target: Mitogen-activated protein kinase 1 (Homo sapiens) (UniProt P28482)
Sequence of Mitogen-activated protein kinase 1 (Homo sapiens) (P28482 whole entry): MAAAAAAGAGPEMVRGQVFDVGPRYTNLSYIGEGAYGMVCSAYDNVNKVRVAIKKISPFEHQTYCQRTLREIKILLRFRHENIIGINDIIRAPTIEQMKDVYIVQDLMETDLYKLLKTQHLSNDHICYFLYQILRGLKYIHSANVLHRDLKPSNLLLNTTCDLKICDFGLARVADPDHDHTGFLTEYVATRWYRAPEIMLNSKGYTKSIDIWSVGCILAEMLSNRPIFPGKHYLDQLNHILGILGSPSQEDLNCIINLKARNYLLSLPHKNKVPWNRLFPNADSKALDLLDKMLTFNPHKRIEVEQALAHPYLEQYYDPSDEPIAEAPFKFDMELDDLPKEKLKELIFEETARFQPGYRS

[7] = target: T1, Aurora kinase A (Homo sapiens) (UniProt O14965)
T1 sequence (whole entry): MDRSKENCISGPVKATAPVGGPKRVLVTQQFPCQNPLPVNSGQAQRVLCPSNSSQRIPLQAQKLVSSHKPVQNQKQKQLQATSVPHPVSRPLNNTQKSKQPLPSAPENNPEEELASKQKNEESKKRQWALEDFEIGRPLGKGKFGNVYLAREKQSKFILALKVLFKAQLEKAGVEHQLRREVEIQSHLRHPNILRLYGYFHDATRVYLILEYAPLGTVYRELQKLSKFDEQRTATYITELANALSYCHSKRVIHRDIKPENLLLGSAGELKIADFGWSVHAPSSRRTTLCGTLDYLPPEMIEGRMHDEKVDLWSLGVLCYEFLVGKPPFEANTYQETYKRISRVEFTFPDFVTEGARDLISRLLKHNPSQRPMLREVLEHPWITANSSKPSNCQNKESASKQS

[8] = target: T2, Transcription intermediary factor 1-alpha (Homo sapiens) (UniProt O15164)
T2 sequence (whole entry): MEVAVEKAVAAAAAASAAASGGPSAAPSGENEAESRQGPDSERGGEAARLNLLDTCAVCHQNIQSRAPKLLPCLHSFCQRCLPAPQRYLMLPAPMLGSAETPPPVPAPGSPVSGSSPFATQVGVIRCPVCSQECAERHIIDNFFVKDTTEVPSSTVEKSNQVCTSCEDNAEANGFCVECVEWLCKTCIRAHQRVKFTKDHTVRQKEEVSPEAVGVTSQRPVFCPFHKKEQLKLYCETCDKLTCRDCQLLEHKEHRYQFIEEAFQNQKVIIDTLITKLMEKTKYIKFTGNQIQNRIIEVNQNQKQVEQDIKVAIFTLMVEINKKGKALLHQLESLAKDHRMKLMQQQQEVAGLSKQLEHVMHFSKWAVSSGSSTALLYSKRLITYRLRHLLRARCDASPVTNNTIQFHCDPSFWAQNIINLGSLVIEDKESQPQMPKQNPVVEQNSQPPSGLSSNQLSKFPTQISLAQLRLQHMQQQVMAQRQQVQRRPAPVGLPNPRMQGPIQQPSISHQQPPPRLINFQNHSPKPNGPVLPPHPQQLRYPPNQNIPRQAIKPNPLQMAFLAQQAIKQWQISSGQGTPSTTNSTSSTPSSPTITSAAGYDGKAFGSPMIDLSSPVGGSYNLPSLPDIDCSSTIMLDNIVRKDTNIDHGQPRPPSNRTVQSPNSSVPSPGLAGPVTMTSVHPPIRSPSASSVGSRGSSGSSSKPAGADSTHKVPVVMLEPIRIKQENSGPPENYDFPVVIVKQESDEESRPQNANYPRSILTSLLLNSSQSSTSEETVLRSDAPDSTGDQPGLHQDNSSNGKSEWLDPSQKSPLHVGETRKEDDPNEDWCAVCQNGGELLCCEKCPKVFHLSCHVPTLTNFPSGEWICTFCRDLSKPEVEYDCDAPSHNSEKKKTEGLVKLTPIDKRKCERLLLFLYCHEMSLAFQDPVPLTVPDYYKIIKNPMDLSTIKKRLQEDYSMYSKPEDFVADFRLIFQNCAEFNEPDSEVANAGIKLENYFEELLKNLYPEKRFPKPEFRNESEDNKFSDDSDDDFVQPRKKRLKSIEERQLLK

Sequence of Casein kinase I isoform delta (Homo sapiens) (P48730 whole entry, looked up, canonical isoform): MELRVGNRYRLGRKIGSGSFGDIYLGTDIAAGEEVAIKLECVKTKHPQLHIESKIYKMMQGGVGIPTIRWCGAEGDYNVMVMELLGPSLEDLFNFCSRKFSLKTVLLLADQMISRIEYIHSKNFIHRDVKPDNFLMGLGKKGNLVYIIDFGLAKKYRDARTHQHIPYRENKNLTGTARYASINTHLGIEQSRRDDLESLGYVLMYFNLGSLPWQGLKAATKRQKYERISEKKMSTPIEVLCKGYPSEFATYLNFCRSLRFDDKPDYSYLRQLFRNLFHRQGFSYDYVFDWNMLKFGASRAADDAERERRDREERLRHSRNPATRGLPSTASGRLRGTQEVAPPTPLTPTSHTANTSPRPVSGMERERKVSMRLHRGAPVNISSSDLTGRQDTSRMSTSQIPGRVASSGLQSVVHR
Sequence of Tyrosine-protein kinase ABL1 (Homo sapiens) (P00519 whole entry): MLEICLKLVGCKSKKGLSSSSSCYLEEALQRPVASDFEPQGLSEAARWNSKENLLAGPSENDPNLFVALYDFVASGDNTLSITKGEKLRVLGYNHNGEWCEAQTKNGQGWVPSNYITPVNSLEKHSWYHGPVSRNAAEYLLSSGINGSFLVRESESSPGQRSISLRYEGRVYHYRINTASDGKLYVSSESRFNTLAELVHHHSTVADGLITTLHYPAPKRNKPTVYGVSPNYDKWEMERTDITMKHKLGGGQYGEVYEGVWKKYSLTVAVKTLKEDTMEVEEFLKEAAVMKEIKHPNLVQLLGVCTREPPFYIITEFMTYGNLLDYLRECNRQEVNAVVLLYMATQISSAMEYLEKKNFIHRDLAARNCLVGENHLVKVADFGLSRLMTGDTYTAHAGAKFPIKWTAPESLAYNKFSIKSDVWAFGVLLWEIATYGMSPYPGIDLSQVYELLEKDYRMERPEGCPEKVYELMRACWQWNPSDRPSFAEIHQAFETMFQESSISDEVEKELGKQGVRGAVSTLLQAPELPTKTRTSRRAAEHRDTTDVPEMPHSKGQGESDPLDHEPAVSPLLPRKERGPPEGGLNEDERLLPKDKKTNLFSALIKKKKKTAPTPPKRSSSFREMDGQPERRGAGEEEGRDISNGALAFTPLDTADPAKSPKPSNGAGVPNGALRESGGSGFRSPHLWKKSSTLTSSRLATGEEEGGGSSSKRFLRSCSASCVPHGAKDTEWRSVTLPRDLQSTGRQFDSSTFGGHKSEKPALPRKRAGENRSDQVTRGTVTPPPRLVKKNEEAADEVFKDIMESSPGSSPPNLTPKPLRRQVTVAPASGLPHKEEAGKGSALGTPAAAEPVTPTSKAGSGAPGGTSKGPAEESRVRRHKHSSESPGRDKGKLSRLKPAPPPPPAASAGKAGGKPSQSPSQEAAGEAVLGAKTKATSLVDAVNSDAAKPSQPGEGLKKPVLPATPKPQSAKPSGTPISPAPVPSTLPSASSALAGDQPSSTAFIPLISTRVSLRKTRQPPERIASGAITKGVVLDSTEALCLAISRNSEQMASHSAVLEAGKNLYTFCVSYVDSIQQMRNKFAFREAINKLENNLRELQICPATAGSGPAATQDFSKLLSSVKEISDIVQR

| SMILES | ΔTm [1] [°C] | ΔTm [2] [°C] | ΔTm [3] [°C] | ΔTm [4] [°C] | ΔTm [5] [°C] | ΔTm [6] [°C] | ΔTm [7] [°C] | ΔTm [8] [°C] |
| --- | --- | --- | --- | --- | --- | --- | --- | --- |
| Cc1ncsc1-c1ccc(CNC(=O)[C@@H]2C[C@@H](O)CN2C(=O)[C@@H](NC(=O)COCCOCCOCCNC(=O)C[C@@H]2N=C(c3ccc(Cl)cc3)c3c(sc(C)c3C)-n3c(C)nnc32)C(C)(C)C)cc1 | 0.3 | 10 | -1.76 | 0.94 | 0 | 0 | 0 | 0 |
| CC(C)(C)OC(=O)Nc1ccc(CNc2nccc(Nc3cc(C(=O)OC(C)(C)C)[nH]n3)n2)cc1 | 2.57 | -0.88 | 5.67 | 0.13 | 0.97 | -2.08 | 26.1 | 0.26 |
| NC(=O)c1cccc(NC(=O)CCC(=O)NCCc2cn(CCNS(=O)(=O)c3cccc(C(=O)O)c3)nn2)c1 | 0.47 | -2.59 | -0.69 | 0.02 | -1.06 | -1.68 | -2.28 | -0.11 |
| CCCOC(=O)N1CCN(C(=O)c2ccc3c(Cl)cc(-c4ccc(C5(N)CC5)cc4)nc3c2)C[C@H]1C | 0.57 | -1.83 | 0.05 | 0.03 | -1.68 | -7.2 | 0.93 | -3.45 |
| CCS(=O)(=O)N1CC(CC#N)(n2cc(-c3ncnc4[nH]ccc34)cn2)C1 | 2.37 | -1.2 | 0.85 | 1.28 | 3.43 | 0.18 | 5.08 | -0.73 |
| Nc1nc(C(F)(F)F)nc2c1nnn2C[C@H]1CN(Cc2nccs2)CCO1 | 0.2 | -2.15 | 0.32 | -0.15 | -0.98 | 0.32 | -1.21 | 0.71 |
| C[C@@H](Oc1ccc(CNC(=O)c2cccnc2Oc2ccc3c(c2)OCO3)c(F)c1)C(=O)O | 0.69 | -1.71 | 0.09 | -0.5 | -0.12 | 0.23 | -1.52 | -0.05 |
| C[C@@H]1CN(c2nccc(Nc3ccc4c(c3)n(CCC(C)(C)O)c(=O)n4C)n2)C[C@H](C)C1(F)F | 1.46 | -1.76 | 3.21 | -0.23 | -0.32 | -7.23 | -2.03 | -1.14 |
